MRP resist rev – MRP-mediated drug resistance reversal; H69AR cells + 2 uM doxorubicin, CellTiter-Glo, 72 h; differential viability (reversal), % at 10 µM; 0.04% of 85,000 active; AID 602;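 active means viability drop by adding the cancer drug above about 55%, with treated viability meeting a 40% cutoff, limit read from the data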;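 further: larger differential means the compound sensitizes cells more to doxorubicin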
sEH inhibitor – soluble epoxide hydrolase (human) inhibition. P34913. recombinant human sEH enzymatic activity assay. AID 707. 0.34% of 91,000 active. inhibition, % at 2 µM; in the data active means inhibition above about 80%
Target sequence (P34913 whole entry, looked up): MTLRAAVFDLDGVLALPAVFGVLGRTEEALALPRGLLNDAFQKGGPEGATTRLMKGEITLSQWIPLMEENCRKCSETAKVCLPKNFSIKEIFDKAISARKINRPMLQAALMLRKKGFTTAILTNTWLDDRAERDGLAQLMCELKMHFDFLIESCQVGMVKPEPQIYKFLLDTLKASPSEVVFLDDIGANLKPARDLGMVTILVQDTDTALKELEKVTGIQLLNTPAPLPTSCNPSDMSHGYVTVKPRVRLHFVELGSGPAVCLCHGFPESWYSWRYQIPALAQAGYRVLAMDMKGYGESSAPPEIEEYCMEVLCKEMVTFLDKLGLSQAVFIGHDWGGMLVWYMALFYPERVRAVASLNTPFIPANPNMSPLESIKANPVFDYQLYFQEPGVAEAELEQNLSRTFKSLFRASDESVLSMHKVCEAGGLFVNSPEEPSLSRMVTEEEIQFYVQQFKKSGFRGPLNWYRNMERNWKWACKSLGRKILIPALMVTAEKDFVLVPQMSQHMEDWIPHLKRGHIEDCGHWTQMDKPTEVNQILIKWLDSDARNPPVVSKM
MRP1 act – MRP-1 activation; viability increase, % at 10 µM; H69AR cells + doxorubicin, viability rescue, CellTiter-Glo; 0.61% of 140,000 active; AID 799;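 active means viability gain under doxorubicin at or above a set limit, the compound median plus 3 SD, cut at about 4.7% in these data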;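 further: MRP-1 overexpressing cells given doxorubicin 25 µM after compound pretreatment; 18-22 h compound pretreatment then 72 h with doxorubicin before readout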
sEH act – soluble epoxide hydrolase (human) activation; P34913; purified human sEH enzymatic activity, activator screen; activation, % at 2 µM; 0.04% of 91,000 active; AID 717; in the data active means activation above about 37%
Candida biofilm – kills Candida albicans biofilms. C. albicans biofilm + clotrimazole, Alamar Blue. inhibition, % at 6 µM. 0.14% of 85,000 active. AID 834;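 active means inhibition above 20%; inactive means inhibition below 20%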;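 further: preformed 24 hr biofilms exposed to compound for 48 hr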
A number is an active result. An excerpt weighted towards active compounds, which were near 0.87% of everything screened.

C=C(C)Cn1c(SCC#N)nc2ccccc2c1=O was read as MRP resist rev inactive, sEH inhibitor inactive, MRP1 act inactive, sEH act inactive and Candida biofilm inactive.
N#C/C(=N\Nc1ccccc1)C(=N)N1CCOCC1 was read as MRP1 act 6.8.
Screening CC(C)(Oc1ccc(Cl)cc1)C(=O)N/N=C/c1cn[nH]c1-c1ccccc1 returned sEH inhibitor inactive, MRP1 act inactive and sEH act inactive.
For CC(=O)Nc1ccc(Nc2nc(C)c([N+](=O)[O-])c(Nc3ccc(NC(C)=O)cc3)n2)cc1 the results were MRP1 act inactive.
For CC1CCCCN1C(=O)NC12CC3CC(CC(C3)C1)C2 (stereo not given) the results were MRP resist rev inactive, sEH inhibitor 87, MRP1 act inactive, sEH act inactive and Candida biofilm inactive.
CCOC(=O)CN(C(=O)CSc1nnc(CNc2ccc(F)cc2)n1C)c1ccccc1 was read as MRP resist rev inactive, sEH inhibitor inactive, MRP1 act inactive, sEH act inactive and Candida biofilm inactive.
Screening COc1ccc(NS(=O)(=O)c2ccc3oc(SC4CCOC4=O)nc3c2)cc1 (stereo not given) returned MRP resist rev inactive, sEH inhibitor inactive, MRP1 act 7.4, sEH act inactive and Candida biofilm inactive.
For Cc1ccc(CNC(=O)c2sc3nc4c(c(C(F)(F)F)c3c2N)CCC4)cc1 the results were sEH inhibitor inactive, MRP1 act 4.8 and sEH act inactive.
CC(=O)N1CCN=C1SCc1ccc(C)cc1 was read as MRP resist rev inactive, MRP1 act 5.6 and Candida biofilm inactive.
Screening O=C(NN=C1C2CC3CC(C2)CC1C3)c1cccc(S(=O)(=O)N2CCOCC2)c1 returned MRP1 act inactive.
COc1ccc(NC(=O)NC23CC4(C)CC(C)(CC(C)(C4)C2)C3)cc1OC was read as MRP1 act inactive.
Screening NS(=O)(=O)c1ccc(N=Nc2c(-c3ccccc3)[nH]n(-c3nc(-c4ccccc4)cs3)c2=O)cc1 returned MRP1 act 5.3.
For Cc1ccc(NC(=O)C(=O)NCCOc2ccccc2Cl)cc1 the results were MRP1 act inactive.
c1ccc(N2CCN(c3nc(-c4cccs4)nc4ccccc34)CC2)cc1 was read as MRP1 act 7.3.
For CCOC(=O)C1=C(C)N=C2SC(CC)C(=O)N2C1c1cccc(F)c1 (stereo not given) the results were MRP resist rev inactive, sEH inhibitor inactive, MRP1 act 6.3, sEH act inactive and Candida biofilm inactive.
For O=C(COC(=O)CNS(=O)(=O)c1cccc(Br)c1)NC(=O)Nc1ccc2c(c1)OCCO2 the results were MRP1 act inactive.
`O=C(Nc1ccc(C2CC2(Cl)Cl)cc1)c1ccccc1Br` (stereo not given) gave MRP1 act 11.
For O=C(Nc1cccc([N+](=O)[O-])c1)c1cnccn1 the results were MRP1 act inactive.
For CCc1nnc(NC(=O)C(C)N2C(=O)C3C4C=CC(C4)C3C2=O)s1 (stereo not given) the results were MRP resist rev inactive, sEH inhibitor inactive, MRP1 act 8.2, sEH act inactive and Candida biofilm inactive.
For O=[N+]([O-])c1ccc(N/N=C/c2ccccc2)c(F)c1 the results were MRP1 act 5.2.
Clc1c(-c2ccccc2)nnn1-c1ccccc1 was read as MRP1 act inactive.
For Cc1c(/C=N\NC(=O)c2csc3ccccc23)cnn1C the results were sEH inhibitor inactive, MRP1 act inactive and sEH act inactive.
For Cc1nn(Cc2ccccc2)c(Cl)c1/C=N/NC(=O)CNc1cccc(C(F)(F)F)c1 the results were MRP1 act inactive.
For Cn1c(COc2ccccc2)nnc1SCc1nc2ccccc2[nH]1 the results were MRP resist rev inactive, sEH inhibitor inactive, MRP1 act inactive, sEH act inactive and Candida biofilm inactive.
`N=C(N)SCc1cn2ccccc2n1` gave MRP1 act 4.9.
`O=C(Nc1ccc(Cl)cc1)N1CCC(c2nc(-c3ccccc3Cl)no2)CC1` gave MRP resist rev inactive, sEH inhibitor 88, MRP1 act inactive, sEH act inactive and Candida biofilm inactive.
Screening O=c1[nH]c(C2CCCN(S(=O)(=O)c3ccccc3)C2)nc2c1nnn2Cc1ccccc1 (stereo not given) returned MRP resist rev inactive, sEH inhibitor inactive, MRP1 act 5.3, sEH act inactive and Candida biofilm inactive.
`N#C/C(=N\Nc1ccccc1F)C(=N)N1CCCCC1` gave MRP resist rev inactive, sEH inhibitor inactive, MRP1 act 8.2, sEH act inactive and Candida biofilm inactive.
Screening O=C(CC(NC(=O)C(F)(F)F)c1ccccc1)Nc1nnc(CCc2ccccc2)s1 (stereo not given) returned MRP1 act 9.3.
`CCS(=O)(=O)NCc1csc(-c2ccccc2)n1` gave MRP resist rev inactive, MRP1 act inactive and Candida biofilm 25.
Screening Cc1ccc(Cn2ccc(NC(=O)c3noc4c3CCCC4)n2)cc1 returned MRP resist rev inactive, MRP1 act inactive and Candida biofilm inactive.

Bioassay records (PubChem BioAssay)
